The target of the assay is T1, CRBN, Q96SW2.
T1 chain: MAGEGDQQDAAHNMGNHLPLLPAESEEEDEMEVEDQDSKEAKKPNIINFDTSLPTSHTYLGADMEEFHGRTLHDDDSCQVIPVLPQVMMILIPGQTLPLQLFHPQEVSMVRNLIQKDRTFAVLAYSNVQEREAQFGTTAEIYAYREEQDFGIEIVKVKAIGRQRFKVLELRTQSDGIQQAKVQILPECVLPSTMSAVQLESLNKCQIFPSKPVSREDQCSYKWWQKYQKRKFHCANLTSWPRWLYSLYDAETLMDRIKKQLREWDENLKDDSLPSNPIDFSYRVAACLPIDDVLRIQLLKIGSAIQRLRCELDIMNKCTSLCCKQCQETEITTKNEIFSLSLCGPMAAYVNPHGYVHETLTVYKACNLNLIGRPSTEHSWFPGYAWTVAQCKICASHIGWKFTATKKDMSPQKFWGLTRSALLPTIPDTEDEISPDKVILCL
The experiment in a line: log2 fold change of degron read counts, EGFP-low vs EGFP+ sorted cells (limma voom), compound-induced degradation; higher = more compound-induced degradation of the degron-EGFP fusion; degrons are variants of IKZF1/3 zinc finger 2; compound dose not given here. As to conditions: Jurkat, 18 h.

Where [1] appears, read: compound: compound 19 (5-tert-butyl-thalidomide).
The mark [2] stands for this setting: compound: compound 22 (5-morpholino-thalidomide).
Setting [3] is: compound: compound 33 (diphenyl IMiD analogue).

The full ranking holds about 8,300 sequences; the median of “log2 fold change of degron read counts, EGFP-low vs EGFP+ sorted cells (limma voom), compound-induced degradation” is about -1.1, and the highest 2% start at about 3.2. For the sample, the highest values were picked, then their nearest neighbours and some sequences at random.
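Further: pooled lentiviral library of zinc finger degron-EGFP fusions in mCherry-positive Jurkat cells, FACS-sorted after compound exposure, with degron abundance counted by next-generation sequencing.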

For FICNQCGAMFTQKGNLLRHIKL [46F_47I_49N_50Q_52G_53A_54M_55F_67L_, Q9UKT9], the “log2 fold change of degron read counts” value was -2.72 under setting [1], -2.75 under setting [2], -0.507 under setting [3] and -1.6 (compound: thalidomide).

With FSCPICGHCFTQKGNLLRHIKL [46F_47S_49P_50I_52G_53H_54C_55F_67L_, Q9UKT9], the “log2 fold change of degron read counts” value was -2.27 under setting [1], -2.66 under setting [2], -1.41 under setting [3] and -1.81 (compound: thalidomide).

With FLCNICGAHFTQKGNLLRHIKL [46F_47L_49N_50I_52G_53A_54H_55F_67L_, Q9UKT9], the “log2 fold change of degron read counts” value is -1.65 under setting [1], -2 under setting [2], -0.489 under setting [3] and -0.376 (compound: thalidomide).

On to FFCSVCGHTFTQKGNLLRHIKL [46F_47F_49S_50V_52G_53H_54T_55F_67L_, Q9UKT9], for which the “log2 fold change of degron read counts” value under setting [1] was -1.42, the “log2 fold change of degron read counts” value under setting [2] is -2.35, the “log2 fold change of degron read counts” value under setting [3] is -2.3 and the “log2 fold change of degron read counts” value (compound: thalidomide) is -2.45.

For FNCNQCGAKFTQKGNLLRHIKL [46F_47N_49N_50Q_52G_53A_54K_55F_67L_, Q9UKT9], the “log2 fold change of degron read counts” value under setting [1] is -2.03, the “log2 fold change of degron read counts” value under setting [2] was -2.67, the “log2 fold change of degron read counts” value under setting [3] was -2.17 and the “log2 fold change of degron read counts” value (compound: thalidomide) was -1.99.

Take FQCNQCGHYFTQKGNLLRHIKL [46F_47Q_49N_50Q_52G_53H_54Y_55F_67L_, Q9UKT9]: the “log2 fold change of degron read counts” value is, setting by setting: under setting [1], -3.07; under setting [2], -2.91; under setting [3], -2.9; (compound: thalidomide) -2.48.

Consider FYCNQCGATFTQKGNLLRHIKL [46F_47Y_49N_50Q_52G_53A_54T_55F_67L_, Q9UKT9], for which the “log2 fold change of degron read counts” value is -1.8 under setting [1], -0.678 under setting [2], -1.33 under setting [3] and -2.43 (compound: thalidomide).

In the case of FHCDQCGAWFTQKGNLLRHIKL [46F_47H_49D_50Q_52G_53A_54W_55F_67L_, Q9UKT9], the “log2 fold change of degron read counts” value reads like this: under setting [1], -2.39; under setting [2], -3.42; under setting [3], -2.72; (compound: thalidomide) -2.68.

Regarding FYCEICGRDFTQKGNLLRHIKL [46F_47Y_49E_50I_52G_53R_54D_55F_67L_, Q9UKT9], the “log2 fold change of degron read counts” value under setting [1] is -2.29, the “log2 fold change of degron read counts” value under setting [2] is -2.76, the “log2 fold change of degron read counts” value under setting [3] was -1.95 and the “log2 fold change of degron read counts” value (compound: thalidomide) was -2.67.

As to FQCDQCGAQFTQKGNLLRHIKL [46F_47Q_49D_50Q_52G_53A_54Q_55F_67L_, Q9UKT9], the “log2 fold change of degron read counts” value reads like this: under setting [1], -2.81; under setting [2], -1.76; under setting [3], -1.35; (compound: thalidomide) 0.414.

As for FFCEICGHMFTQKGNLLRHIKL [46F_47F_49E_50I_52G_53H_54M_55F_67L_, Q9UKT9], the “log2 fold change of degron read counts” value under setting [1] was -1.68, the “log2 fold change of degron read counts” value under setting [2] is -2.18, the “log2 fold change of degron read counts” value under setting [3] was -1.72 and the “log2 fold change of degron read counts” value (compound: thalidomide) was -2.01.

As for FECNQCGAYFTQKGNLLRHIKL [46F_47E_49N_50Q_52G_53A_54Y_55F_67L_, Q9UKT9], the “log2 fold change of degron read counts” value was -2.64 under setting [1], -2.84 under setting [2], -1.48 under setting [3] and -1.4 (compound: thalidomide).

In the case of FMCEICGHVFTQKGNLLRHIKL [46F_47M_49E_50I_52G_53H_54V_55F_67L_, Q9UKT9], the “log2 fold change of degron read counts” value runs as follows: under setting [1], -2.94; under setting [2], -3.04; under setting [3], -2.18; (compound: thalidomide) -2.54.

Consider FKCNICGAWFTQKGNLLRHIKL [46F_47K_49N_50I_52G_53A_54W_55F_67L_, Q9UKT9], for which the “log2 fold change of degron read counts” value was -1.98 under setting [1], -2.92 under setting [2], -2.11 under setting [3] and -1.78 (compound: thalidomide).

As for FCCPICGADFTQKGNLLRHIKL [46F_47C_49P_50I_52G_53A_54D_55F_67L_, Q9UKT9], the “log2 fold change of degron read counts” value is 1.61 under setting [1], 1.1 under setting [2], 1.77 under setting [3] and 1.6 (compound: thalidomide).

Turning to FCCNICGAPFTQKGNLLRHIKL [46F_47C_49N_50I_52G_53A_54P_55F_67L_, Q9UKT9], the “log2 fold change of degron read counts” value was found to be 3.01 under setting [1], 2.73 under setting [2], 1.32 under setting [3] and 1.86 (compound: thalidomide).

FYCPICGAPFTQKGNLLRHIKL [46F_47Y_49P_50I_52G_53A_54P_55F_67L_, Q9UKT9]: the “log2 fold change of degron read counts” value under setting [1] came out at 3.63, the “log2 fold change of degron read counts” value under setting [2] was 3.27, the “log2 fold change of degron read counts” value under setting [3] stood at 2.84 and the “log2 fold change of degron read counts” value (compound: thalidomide) was found to be 2.2.

With FYCPICGADFTQKGNLLRHIKL [46F_47Y_49P_50I_52G_53A_54D_55F_67L_, Q9UKT9], the “log2 fold change of degron read counts” value is 1.73 under setting [1], 1.44 under setting [2], 1.25 under setting [3] and -0.522 (compound: thalidomide).

With FLCPICGAPFTQKGNLLRHIKL [46F_47L_49P_50I_52G_53A_54P_55F_67L_, Q9UKT9], the “log2 fold change of degron read counts” value runs as follows: under setting [1], 2.02; under setting [2], 2.98; under setting [3], 2.65; (compound: thalidomide) 3.18.

For FDCPICGAPFTQKGNLLRHIKL [46F_47D_49P_50I_52G_53A_54P_55F_67L_, Q9UKT9], the “log2 fold change of degron read counts” value is, setting by setting: under setting [1], 2.88; under setting [2], 1.73; under setting [3], 1.54; (compound: thalidomide) 2.15.

FVCPICGAPFTQKGNLLRHIKL [46F_47V_49P_50I_52G_53A_54P_55F_67L_, Q9UKT9]: the “log2 fold change of degron read counts” value under setting [1] is 2.4, the “log2 fold change of degron read counts” value under setting [2] is 3.68, the “log2 fold change of degron read counts” value under setting [3] was found to be 2.3 and the “log2 fold change of degron read counts” value (compound: thalidomide) was 3.49.

On to FCCPICGAPFTQKGNLLRHIKL [46F_47C_49P_50I_52G_53A_54P_55F_67L_, Q9UKT9], for which the “log2 fold change of degron read counts” value is 3.65 under setting [1], 3.16 under setting [2], 2.16 under setting [3] and 2.67 (compound: thalidomide).

With FYCPICGAKFTQKGNLLRHIKL [46F_47Y_49P_50I_52G_53A_54K_55F_67L_, Q9UKT9], the “log2 fold change of degron read counts” value was determined as 2.61 under setting [1], 3.07 under setting [2], 1.08 under setting [3] and 0.503 (compound: thalidomide).

For the origin of these results see the supplement of paper PMC12645437, “Orthogonal IMiD-Degron Pairs Induce Selective Protein Degradation in Cells” (ACS Chemical Biology, 2025).
